# In PubChem BioAssay (Tox21):
# Values without a mark were called inactive. The call rests on the fitted dose curve.
# Biological target: Acetylcholinesterase (Homo sapiens) (UniProt P22303)
# Assay: Acetylcholinesterase (AChE) small molecule antagonists: enzyme-based qHTS assay with human liver microsomes (AID 1347399); further: nearly all actives have a fitted effect of over 60% in size
# Conditions: Potency: qHTS inhibition; outcome: qHTS inhibition; series mostly up to 115 µM; activity change, negative = inhibition: at the top concentration
# Summary of the method: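 Recombinant human AChE (50 mU/mL in the enzyme mix) and human liver microsomes (0.25 mg/mL final) were preincubated with compound and NADPH (0.25 mg/mL final) for 30 min at 37 C. Acetylthiocholine/DTNB was then added; thiocholine was read colorimetrically after 10 min at room temperature.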
# On the % scale 0 is the no-effect control and ±100 the full control effect.
# Chain of Acetylcholinesterase (Homo sapiens) (P22303 whole entry, looked up): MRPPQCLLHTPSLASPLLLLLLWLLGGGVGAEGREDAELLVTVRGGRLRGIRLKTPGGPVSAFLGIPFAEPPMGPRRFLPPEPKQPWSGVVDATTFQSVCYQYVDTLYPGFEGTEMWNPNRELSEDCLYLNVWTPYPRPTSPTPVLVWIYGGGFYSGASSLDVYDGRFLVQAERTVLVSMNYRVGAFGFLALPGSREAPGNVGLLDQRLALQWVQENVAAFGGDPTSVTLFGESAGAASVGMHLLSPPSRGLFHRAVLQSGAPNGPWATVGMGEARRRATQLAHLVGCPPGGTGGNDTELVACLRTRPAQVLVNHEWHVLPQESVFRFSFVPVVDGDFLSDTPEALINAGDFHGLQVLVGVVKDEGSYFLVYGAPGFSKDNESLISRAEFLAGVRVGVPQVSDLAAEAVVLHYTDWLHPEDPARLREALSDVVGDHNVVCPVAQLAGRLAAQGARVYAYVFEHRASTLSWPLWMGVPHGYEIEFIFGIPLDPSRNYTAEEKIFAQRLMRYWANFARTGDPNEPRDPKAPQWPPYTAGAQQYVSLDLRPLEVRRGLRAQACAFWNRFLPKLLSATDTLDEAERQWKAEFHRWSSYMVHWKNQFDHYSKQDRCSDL
row,SMILES,"activity change, negative = inhibition"
1,O=C(Nc1ccc(Oc2ccc(Cl)cc2)c(Cl)c1)c1cc(I)cc(I)c1O,-0.213% [at 53 µM]
2,CCC[C@@H]1C[C@@H](C(=O)N[C@@H]([C@H]2O[C@H](SC)[C@H](O)[C@@H](O)[C@H]2O)[C@@H](C)O)N(C)C1,0.168% [at 53 µM]
3,CO[Si](CCCS)(OC)OC,0.153%
4,CCCCCOC(=O)c1ccc(O)cc1,-1.01%
5,CC(=O)N(CC(=O)N(C)C)c1ccccc1,0% [at 53 µM]
6,COC(=O)c1cccc(Cl)c1,-0.141%
7,CC(C)(C)c1nnc(NS(=O)(=O)c2ccc(N)cc2)s1,0.177% [at 53 µM]
8,CCN(CC)CCc1nc(-c2ccccc2)no1,-1.34% [at 53 µM]
9,O=C(O)c1cccc(C(F)(F)F)c1,-0.634%
10,C=CCOC(=O)COCCC(C)C,0.0142%
11,CCCCCCC1(C)CCC(=O)O1 (stereo not given),-1.77%
12,COc1cccc(OC)c1C(=O)O,-1.22%
13,CCCCN1CCCC1C(=O)Nc1c(C)cc(C)cc1C (stereo not given),-1.43% [at 53 µM]
14,C[N+](C)(CCOc1ccccc1)Cc1cccs1,-1.05% [at 53 µM]
15,CCCCCCCCC1CCC(=O)O1 (stereo not given),1.45%
16,Sc1nc2ccccc2s1,-0.38%
17,Cc1cccc2nccnc12,0.229%
18,O=CCCc1ccccc1,-1.34%
19,CCCCCCCCCCCCCCN(C)C,0.379% [at 23.6 µM]
20,CC(C)=CCC/C(C)=C/C=N/O,-1.53%

row,SMILES,"activity change, negative = inhibition"
1,CC(C)c1cccc(C(C)C)c1NC(=O)NS(=O)(=O)c1cc(C(C)(C)O)co1,0.146%
2,COc1ccc(NS(=O)(=O)c2ccc(N)cc2)nn1,0.504% [at 53 µM]
3,CC(=O)c1ccc2c(c1)N(CCCN1CCC(CCO)CC1)c1ccccc1S2,0.168% [at 53 µM]
4,C=C1CC[C@H]2O[C@]2(C)CC[C@@H]2[C@@H]1CC2(C)C,1.9%
5,OCCCCCCO,-0.99%
6,Nc1ccc(Cl)c([N+](=O)[O-])c1,-0.0024%
7,CN=C(NC#N)NCCSCc1csc(N=C(N)N)n1,-0.376% [at 53 µM]
8,CCC(CC)C(C)CCOC(C)=O (stereo not given),1.6%
9,CCOC(=O)CC(=O)C(=O)OCC,-0.861%
10,Clc1ccc2nsnc2c1NC1=NCCN1,-0.826% [at 53 µM]
11,CCOC(=O)N1CCC(Nc2ccc(Cl)cc2N)CC1,-6.29% [at 53 µM]
12,CC(C)CCCC(C)CCO (stereo not given),0%
13,O=C1OC(OC(=O)c2cccnc2Nc2cccc(C(F)(F)F)c2)c2ccccc21 (stereo not given),3.65% [at 53 µM]
14,CC1=C(/C=C/C(C)=C/C=C/C(C)=C\C(=O)O)C(C)(C)CCC1,0.333%
15,O=C(O)COCC(=O)O,-1.17%
16,CC(C)Cn1cnc2c(N)nc3ccccc3c21,1.68% [at 23.6 µM]
17,Cc1cc(N)c(S(=O)(=O)O)cc1Cl,-0.516%
18,COC(=O)c1ccccc1Cl,0.535%
19,CCCC(=O)OC/C=C(\C)CCC=C(C)C,-1.25%
20,CCC(OCCCOC)OC(C)=O (stereo not given),0%
